Tests used:
Assay in all cases: PBM binding z-score (relative to random genomic background probes); higher = stronger binding; sequences stand for … in GC…GCGATTGACAGCGTAGAATGAAGG
[1] = test system: PPARg:RXRa DBDmut IVT, anti-RXR (DBD mutation: RXRa K156A/R161A, NR concentration 270 nM, RXRa partner concentration 90 nM)
In short: (§1)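 Binding z-scores were set against random background probes. The data came from custom Agilent 4×180K protein-binding microarrays carrying double-stranded probes with 34-nt variable regions, incubated 1 h with ligand-free nuclear receptor dimers. Partner-specific antibodies detected binding, and scanned fluorescence was regression-normalized.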

[2] = test system: PPARg:RXRa IVT, anti-PPARg (NR concentration 270 nM, RXRa partner concentration 90 nM)
In short: as §1

[3] = test system: PPARg DBDmut:RXRa IVT, anti-PPARg (DBD mutation: PPARg1 K132A/R137A, NR concentration 270 nM, RXRa partner concentration 90 nM)
In short: as §1

[4] = test system: PPARg DBDmut IVT, anti-PPARg (DBD mutation: PPARg1 K132A/R137A, NR concentration 270 nM)
In short: as §1

[5] = test system: PPARg homodimer (NR concentration 180 nM)
In short: as §1

[6] = test system: PXR:RXRa (NR concentration 270 nM, RXRa partner concentration 90 nM)
In short: as §1

[7] = test system: PXR homodimer (NR concentration 270 nM)
In short: as §1

[8] = test system: RARa:RXR (NR concentration 270 nM, RXRa partner concentration 90 nM)
In short: as §1

[9] = test system: RARa homodimer (NR concentration 270 nM)
In short: as §1

[10] = test system: RARb:RXRa (NR concentration 270 nM, RXRa partner concentration 90 nM)
In short: as §1

Row | Sequence | PBM binding z-score [1] | PBM binding z-score [2] | PBM binding z-score [3] | PBM binding z-score [4] | PBM binding z-score [5] | PBM binding z-score [6] | PBM binding z-score [7] | PBM binding z-score [8] | PBM binding z-score [9] | PBM binding z-score [10]
1 | CCTGACGGGTCAAGGTTATAGCACGGGTGGTACG | 0.0106 | 1.52 | -0.561 | -0.647 | 1.94 | 2.74 | 0.233 | 3.65 | 0.717 | 3.78
2 | CGAACGAGGGCATGAGTTGATAGTAAATGCCGAT | 3.01 | 1.98 | -0.123 | 0.201 | -0.00807 | 0.636 | 0.316 | 0.644 | -0.245 | 1.94
3 | CTCGAAAGCTCGGTTGAGGTGAGTATACGGATAA | -0.672 | -0.193 | -0.22 | -0.607 | -0.84 | -0.305 | -0.679 | 0.034 | -0.648 | -0.166
4 | GCTAGTTGGTCGGTAAAAGGTCACACACCGGTCG | 0.248 | 3.4 | 0.279 | 0.356 | 3.46 | 4.78 | 1.24 | 5.17 | 1.42 | 4.08
5 | CGAACTAGGTCAAGGACAGTTAATCTCCGCACGC | 8.24 | 8.35 | 2.25 | 0.939 | 1.62 | 1.5 | 0.185 | 1.87 | 0.669 | 3.76
6 | ATACCAAGGTGATCGTAAGGTCGTTGATACTAAC | 0.558 | 1.51 | 0.685 | 0.646 | 0.753 | 2.81 | 1.42 | 2.19 | 0.841 | 1.55
7 | TAGCCTAGGTCAGCTCGGGCCAGTATACGCTATA | 1.01 | 1.73 | -1.19 | -1.03 | 0.105 | 1.77 | -0.949 | 1.39 | -0.994 | 3.65
8 | TCTTGTAGATCAACAGAAGGTTAAGAAAGATCGA | 2.05 | 0.787 | 0.882 | 0.062 | -0.0281 | 0.812 | 0.0567 | 0.954 | -0.338 | 0.701
9 | CCGAGTAGCTTATGGGGCATTCAGGCAACGGTGA | 0.454 | 0.117 | -1.42 | -1.07 | -0.422 | -0.731 | -0.54 | -0.568 | -0.432 | -0.266
10 | CAAACTAGGTTACCGGAAGGTCAAAGTCCGCATG | 7.31 | 6.8 | 1.12 | 1.42 | 4.03 | 4.47 | 1.65 | 5.36 | 1.39 | 3.9
11 | CCTTACGGGTCACGAGGTTAAAGCACGACGAGCG | 3.53 | 5.39 | 0.774 | 0.583 | 4.94 | 4.93 | 0.408 | 6.28 | 1.03 | 4.76
12 | CGGACGAGGGCATGAGTTGATAGCAAATGCCGAT | 1.74 | 0.979 | -0.792 | -1.58 | -0.164 | 0.528 | 0.00329 | 0.284 | 0.0592 | 2.03
13 | GCTAGTTGGTTAGTAAAAGGTCACACACCGGTCG | 0.595 | 2.29 | 0.167 | 0.647 | 4.26 | 5.09 | 1.29 | 6.05 | 3.17 | 3.99
14 | CAAACTAGATCACGAAAGGTCAAAGTCGAATGAC | 3.85 | 4.1 | 1.64 | 2.11 | 4.54 | 5.85 | 2.42 | 6.41 | 2.84 | 4.5
15 | GGAACAAGGGCATTCGAGTTGATAGCATGGCGAT | 2.21 | 1.65 | -0.248 | -0.286 | 0.614 | 3.18 | 0.975 | 0.884 | 0.198 | 2.02
16 | CGTCCGAGGTCAGCAGGTCAGTGAAAGCGACGTG | 3.37 | 4.16 | 0.747 | 0.472 | 4.76 | 4.43 | 0.531 | 5.55 | 1.59 | 5.15
17 | GCAGACAGGTGAAACGCAGGTTACTCAGGGTGGC | 1.13 | 0.617 | -0.717 | -0.933 | -0.435 | 0.076 | -0.507 | 0.833 | -0.748 | 1.02
18 | GCATATAGGTAATACAATGTGAAAGTCCGATTGT | 4.03 | 2.5 | 1.42 | 1.13 | 0.581 | 0.112 | 0.544 | 0.557 | 0.819 | 0.0649
19 | TCATATAGGTAACCAGGTGAAAGTCCGTAAGTTA | 5.2 | 5.99 | 0.0685 | 0.802 | 1.14 | 0.852 | 0.506 | 1.06 | 0.583 | 1

From the supplement of paper PMC6555819
